Assay outcomes: PubChem, National Center for Advancing Translational Sciences (NCATS)
G9a inh: inhibitors of human histone lysine methyltransferase G9a; Q96KQ7; Potency, µM (doses to about 102 µM), for inactives: top-dose activity, negative = inhibition, most hits filed as inhibitors; G9a H3K9 monomethylation, AlphaScreen, 2 h; 350,000 tested, 8.8% active; note: % is set by controls: 0 for no effect and ±100 for the full control effect; nearly all actives have a fitted effect of over 75% in size
Target sequence (Q96KQ7 913-1193 limits assumed): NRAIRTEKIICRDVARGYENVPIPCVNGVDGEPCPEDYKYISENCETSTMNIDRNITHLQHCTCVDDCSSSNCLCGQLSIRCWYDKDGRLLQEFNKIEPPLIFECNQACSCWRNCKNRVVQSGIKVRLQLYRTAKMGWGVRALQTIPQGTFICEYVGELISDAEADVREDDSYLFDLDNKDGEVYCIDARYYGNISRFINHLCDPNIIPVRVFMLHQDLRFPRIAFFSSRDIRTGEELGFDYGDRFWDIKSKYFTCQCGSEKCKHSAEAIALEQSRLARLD
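Chemiluminescent proximity detection of H3K9 monomethylation, read after 10 min bead incubation in the dark. Reaction: 20 nM G9a, 500 nM biotin-H3K9 peptide, 20 uM SAM cofactor, 2 h, room temperature, following 15 min enzyme-compound preincubation.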
TDP1 inh: inhibitors of human tyrosyl-DNA phosphodiesterase TDP1. Potency, µM (titrated, usually from 130 µM), for the others: at the highest dose activity change, negative = inhibition, usual class: inhibitors. 350,000 tested, 0.28% active. recombinant TDP1, AlphaScreen DNA substrate cleavage. AID 485290; note: % is set by controls: 0 for no effect and ±100 for the full control effect; nearly all actives have a fitted effect of over 40% in size
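Tdp1 1 nM final; 15 min RT w/ cpd; substrate 15 nM, 5 min; beads 10 ug/ml, 10 min; AlphaScreen read. Neg ctrl: no enzyme.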
HP1b binding inh: HP1-beta chromodomain-methylated histone interaction inhibition; P83916; AlphaScreen HP1-beta / biotin-H3K9me3 peptide binding; Potency, µM (doses to about 114 µM), inactives show top-dose activity change, negative = inhibition, most hits filed as inhibitors; 390,000 tested, 0.56% active; AID 540317; note: nearly all actives have a fitted effect of over 70% in size
Target sequence (P83916 whole entry, looked up): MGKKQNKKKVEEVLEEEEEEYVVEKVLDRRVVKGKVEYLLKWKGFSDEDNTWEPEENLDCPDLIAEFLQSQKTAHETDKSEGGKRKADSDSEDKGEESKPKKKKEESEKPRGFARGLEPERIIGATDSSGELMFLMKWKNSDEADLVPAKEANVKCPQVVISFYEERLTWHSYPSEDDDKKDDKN
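AlphaScreen: HP1-beta (50 nM) preformed 30 min with biotin-H3(1-18)K9me3 peptide (50 nM) in PBS pH 7.4, 0.01% Tween-20. Compound added for 30 min at RT, then streptavidin donor/nickel chelate acceptor beads (10 ug/mL) for 30 min.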
Sfp inh: Sfp phosphopantetheinyl transferase inhibition | Biochemical Sfp PPTase activity, qHTS | Potency, µM, without a hit: largest response in the series, negative = inhibition, usual class: inhibitors | AID 1490 | 310,000 tested, 3.5% active;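 note: the enzyme is Sfp with the accession as filed and its product quenches rhodamine fluorescence; 0% = enzyme reaction without inhibitor and -100% = no enzyme wells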
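Fluorescence-quenching assay with 15 nM Sfp, 5 uM rhodamine-CoA and 12.5 uM BHQ-2-labelled ybbR peptide in pH 7.6 Hepes/MgCl2 buffer. Enzyme was pre-incubated with compound for 15 min at room temperature. Rate was taken from the 30-min fluorescence change (525/598 nm).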
JMJD2A Tudor: blocks the human JMJD2A Tudor domain; O75164; AlphaScreen JMJD2A-Tudor / H3K4me3 peptide binding; Potency, µM (series often up to 114 µM), without a hit: at the highest dose activity change, negative = inhibition, hits mostly inhibitors; 390,000 tested, 4.4% active; AID 504339; note: % is set by controls: 0 for no effect and ±100 for the full control effect; nearly all actives have a fitted effect of over 50% in size
BAZ2B block: BAZ2B (human) inhibition; AlphaScreen BAZ2B-H3K14Ac peptide displacement; Potency, µM (top dose mostly 114 µM), for inactives: at the highest dose activity change, negative = inhibition, usual class: inhibitors; 360,000 tested, 4.4% active; Q9UIF8; AID 504333; note: % is set by controls: 0 for no effect and ±100 for the full control effect; nearly all actives have a fitted effect of over 60% in size
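Protein-peptide AlphaScreen: BAZ2B 50 nM, b-H3K14Ac 50 nM, 1x PBS pH 7.4 + 0.01% Tween-20. Preincubation 30 min RT; cpd 30 min RT (top 110 uM); beads 20 min RT, light-protected.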
* = called active by the depositor; ? = inconclusive; . = not tested or not shown; ! = not active in a repeat; [ ] = remark or other dose. In the library only some 12% were active in any assay of this set; here they are far more common. Calls come from the whole dose curve; as a rule, active = well fitted curve in the direction sought with a large enough effect; inconclusive = small, poorly fitted or top-dose-only effect, or another doubt; inactive = no such curve, though single readings can be large; an effect the other way counts as inactive or inconclusive. Potency is the fitted concentration of half-maximal effect.

SMILES	G9a inh	TDP1 inh	HP1b binding inh	Sfp inh	JMJD2A Tudor	BAZ2B block
C=CCn1c(O)c(C(C)=O)c(=O)[nH]c1=O (tested in a mixture with another compound)	45µM*	2%	14%	-2%	-26%	-38%
CCN1C[C@]2(COC)CC[C@H](OC)[C@@]34C5C[C@@H]6[C@@H](OC)C[C@@]7(OCO[C@@]7([C@@H](O)C23)[C@@H]14)C5[C@H]6OC (stereo partly specified)	48%[59 µM]	5%	.	7%	.	.
CCCN(CC#CCOc1ccc(OC)cc1)CCC	8.9µM*	0%	-47%	-25%	6.3µM*	56µM*
COc1ccccc1OCC#CCN1CCOCC1	4µM*	0%	71µM*	?	?	28µM*
COc1ccccc1OCC#CCN1CCCC(C)C1 (stereo unspecified)	.	.	?	0%	11µM*	25µM*
C[C@]12CCC3C(C=CC4=CC(=O)CC[C@]43C)C1CC[C@]2(O)CCC(=O)O (stereo partly specified)	6%[2.33 µM]	20%	.	8%	.	.
C/C=C1/C2C=C(C)CC1(N)c1ccc(=O)[nH]c1C2 (stereo unspecified)	32%[59 µM]	5%	.	7%	.	.
COC(=O)C1=C(C(=O)OC)C2OC1c1cc3ccccc3cc12	.	.	1%	.	89µM*	.
CN(C)C(=O)Oc1cccc([N+](C)(C)C)c1	-8%[59 µM]	4%	51%	7%	5%	-17%
FC(F)(F)c1ccc(Cl)cc1	.	5%	.	.	.	.
Cc1cc(SCC(=O)N/N=C/c2ccco2)nc2ccccc12	.	3%	14%	5%	-27%	?
CC1=NN(c2ccccc2)C(=O)C1/C=C1/C(=O)NC(=O)N(c2cccc(C)c2)C1=O (stereo unspecified)	-19%[59 µM]	4%	.	-13%	.	?
CN(C)c1ccc(CNC(=O)Cn2c(=O)oc3cc(S(=O)(=O)N4CCCCCC4)ccc32)cc1	11µM*	8%	-33%	.	?	25µM*
O=C(NCCc1ccc(Cl)cc1)C(=O)NCC(c1cccs1)S(=O)(=O)c1cccs1 (stereo unspecified)	1%[59 µM]	10%	53%	.	-5%	1%
c1ccc2sc(C3(N4CCCCC4)CCCCC3)cc2c1	8.9µM*!	10%[56.1 µM]	.	-8%	.	.
Cc1ccc(C)c(S(=O)(=O)Nc2ccc3c(c2)CCCN3C(=O)c2cccs2)c1	?	1%	14%	.	-17%	-26%
COC(=O)C(NC(=S)N1CC2C[C@@H](C1)Cn1c2cccc1=O)C(C)C (stereo partly specified)	45%	.	23%	4%	6%	4%
CCn1c(N)c(C(=O)NC)sc1=S	?	7%	-68%	2.2µM*	56µM*	?
CC(C)COC(=O)OCN1C(=O)CN(CCN2CC(=O)N(COC(=O)OCC(C)C)C(=O)C2)CC1=O	13µM*!	16%[0.0391 µM]	48%	18%	-7%	1%
O=C(OCC(=O)c1ccc([N+](=O)[O-])cc1)/C(=C/c1ccc(Cl)cc1)NC(=O)c1ccccc1	7.9µM*	5%	44%	?	-13%	-11%
COC(=O)[C@@H]1[C@@H]2C[C@H]3c4[nH]c5cc(OC)ccc5c4CCN3C[C@@H]2C[C@H](OC(=O)/C=C\c2cc(OC)c(OC)c(OC)c2)[C@H]1OC	?	19%[21 µM]	.	-15%	.	.
O=C(N[C@@H]1CN2CCC1CC2)c1cc(Cl)cc2[nH]cnc12	.	4%	.	2%	.	.
Cn1cc(C=C2C(=O)NC(=O)NC2=O)c2ccccc21	-24%	.	28%	-28%	?	-8%
CC(c1ccccc1)n1cncc1C(=O)N1CCCC1=O (stereo unspecified)	50µM*	1%	16%	17%	?	?
C=CCn1c(O)c(C(C)=Nc2ccc(C(=O)OCC)cc2)c(=O)[nH]c1=O	?	0%	30%	-29%	5%	79µM*
SMILES	G9a inh	TDP1 inh	HP1b binding inh	Sfp inh	JMJD2A Tudor	BAZ2B block
CN(C)CCOc1ccc(/C(=C(/CCCl)c2ccccc2)c2ccccc2)cc1	?	4%	-18%	-28%	25µM*	.
COc1ccc2c(c1)[C@@]13CCCCC1[C@@H](C2)N(C)CC3 (stereo partly specified)	-37%[2.33 µM]	12%[56.1 µM]	.	-7%	.	.
CCCCCCCCOC(=O)c1ccccc1C(=O)OCCCCCCCC	111%[59 µM]	2%	.	-10%	.	.
Clc1ccc(CCNCc2ccncc2)c(Cl)c1	4µM*	.	-6%	-16%	32µM*	50µM*
O=C1C(I)=CC(=C(c2cc(I)c(O)c(I)c2)c2ccccc2C(=O)O)C=C1I	?	.	.	32µM*	.	.
Cc1ccc2c(c1)CC1(CN2C)C(=O)NC(=O)N(c2ccccc2C)C1=O (stereo unspecified)	10µM*	7%	34%	-9%	-5%[57.1 µM]	-5%
CCCCC/C=C\C/C=C\CCCCCCCCCC(=O)NCCc1ccc(O)c(O)c1	.	6%	.	14%	.	.
COc1ccc(CC2(CCc3ccccn3)C(=O)NC(=O)N(c3ccccc3C)C2=O)cc1OC (stereo unspecified)	4%[12.7 µM]	4%	25%	-2%	-10%	-8%
CN(C)[C@H]1C(=O)C(C(N)=O)=C(O)[C@]2(O)C(=O)C3=C(O)c4c(O)cccc4[C@@](C)(O)[C@H]3C[C@@H]12	1%[21.5 µM]	?	.	-12%	.	.
Nc1c([N+](=O)[O-])ccc(Oc2ccccc2)c1Cl	.	21%	.	-18%	.	.
Nc1c(C(=O)Nc2cccc(F)c2)sc2nc(-c3cccs3)ccc12	-1%[59 µM]	.	53%	.	13%	2%
O=C(NC1(C(F)(F)F)Oc2ccccc2O1)N1CCC2(CC1)OCCO2	1.8µM*	.	?	-1%	45µM*	-5%
O=C1NC(=O)C(=C/C=C/c2coc3ccc(Br)cc3c2=O)C(=O)N1	8.9µM*	0%	.	-14%	.	-34%
O=c1[nH]c(O)c(N=Nc2cccc(S(=O)(=O)N3CCOCC3)c2)c(=O)[nH]1	0%	-1%	61%	10%	6%	-18%
